# Bioassay records deposited in PubChem BioAssay by National Center for Advancing Translational Sciences (NCATS).
# Only some compounds are listed: those with a hit (about 11% of all), similar ones and a draw of the others.
# Sm TGR inh = inhibitors of Schistosoma mansoni thioredoxin glutathione reductase | purified TGR, DTNB reduction, TNB absorbance 405 nm | Potency, µM (highest dose often 114 µM), for the others: at the highest dose activity change, negative = inhibition, usual class: inhibitors | AID 485364 | 360,000 tested, 3% active; note: % is set by controls: 0 for no effect and ±100 for the full control effect; nearly all actives have a fitted effect of over 60% in size
#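 First, TGR (20 nM dispensed) and NADPH were mixed with compound. Second, a 15 min room-temperature incubation followed. Third, further NADPH and then DTNB were added to start the reaction. Finally, TNB absorbance was monitored kinetically.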
# AMA1-RON2 inh = inhibitors of Plasmodium falciparum AMA1-RON2 interaction; AlphaScreen AMA1-biotinylated RON2 peptide binding; Potency, µM (titrated, usually from 58.2 µM), for inactives: at the highest dose activity change, negative = inhibition, most hits filed as inhibitors; 360,000 tested, 0.2% active; AID 720542;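 note: 0% = vehicle wells and -100% = peptide control; nearly all actives have a fitted effect of over 45% in size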
#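 AMA1 (3D7) with his tag at 25 nM final met compounds first, then biotinylated RON2 peptide at 25 nM; detection used donor plus acceptor beads, 10 µg/mL apiece, read by AlphaScreen after 30 min at room temperature.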
# Pf growth 48h = P. falciparum growth inhibition at 48 hours (one generation); P. falciparum luciferase growth in erythrocytes, 48 h; Potency, µM (highest dose often 28.7 µM), inactives show at the top dose activity change, negative = inhibition, actives largely listed as inhibitors; 310,000 tested, 5.9% active; AID 504832; note: % is set by controls: 0 for no effect and ±100 for the full control effect
#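 Compounds are pin-transferred into medium, infected erythrocytes (2% hematocrit, 0.1% parasitemia final) are added, and plates sit one parasite generation at 37 C in 5% CO2. Detection reagent is then added and luminescence measured.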
# NS1 inh = inhibitors of influenza NS1 protein function. AID 2326. Potency, µM (highest dose often 46.1 µM), for the others: at the top dose activity, positive = more growth. 270,000 tested, 0.4% active; calls by dose curve; note: actives are rising curves; nearly all actives have a fitted effect of over 50% in size
#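 Read-out: OD600 growth recovery of NS1-expressing budding yeast. Cells grown overnight at 30C in -URA glucose medium, washed, resuspended and diluted 1:100 in 2% galactose assay medium, pH 6.0. Same strain lacking NS1 served as positive control.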
# Pf growth 96h = inhibits malaria parasite growth, 96 h; 320,000 tested, 6.9% active; P. falciparum luciferase reporter growth, 96 h; Potency, µM (titrated, usually from 28.7 µM), inactives show at the top dose activity change, negative = inhibition, usual class: inhibitors; note: % is set by controls: 0 for no effect and ±100 for the full control effect
#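 Two parasite generations (96 h, 37 C, 5% CO2) of compound exposure in infected erythrocytes (0.05% parasitemia, 2% hematocrit). Luciferase-reporter P. falciparum; decreased luminescence indicates inhibited growth, aimed at apicoplast-acting delayed death.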
# Active calls of the source: *; u = inconclusive; x = no result shown; [ ] = remark or other dose. Unless noted, calls come from the whole dose curve; as a rule, active = well fitted curve in the direction sought with a large enough effect; inconclusive = small, poorly fitted or top-dose-only effect, or another doubt; inactive = no such curve, though single readings can be large; an effect the other way counts as inactive or inconclusive. Potency is the fitted concentration of half-maximal effect.
SMILES,Sm TGR inh,AMA1-RON2 inh,Pf growth 48h,NS1 inh,Pf growth 96h
CCOC(=O)c1[nH]c(C)c(CCC(=O)Nc2c(C)cc(C)cc2C)c1C,1.9%,x,x,x,x
COc1cccc(-c2nc3c(c(SCC(=O)N4CCOCC4)n2)Cc2c(CO)cnc(C)c2O3)c1,u,-12.3%,u,5.5%,13.1µM*
COc1ccc(C(=O)CSc2nnc(-c3ccco3)n2CC2CCCO2)cc1 (centres undefined),21.0%,0.9%,-0.3%,0.3%,u
Cc1cc(=O)oc2c3c(cc(OCC(=O)NC4CC4)c12)OC(C)(C)CC3,-0.6%,10.8%,u,14.7%,14.7µM*
COc1ccc(CNC(=O)C2CCC(=O)N(CC3CCCCC3)C2)cc1 (centres undefined),-0.3%,-7.9%,-6.8%,-2.3%,2.33µM*
Cc1nc2c(cnn2-c2ccccc2Cl)c(=O)n1-c1ccc(C(C)C)cc1,2.7%,0.9%,x,-84.0%,2.62µM*
COc1ccc(Cc2nnc(SCC(=O)N3CCCC(C)C3)o2)cc1 (centres undefined),x,1.1%,7.38µM*,2.3%,u
CCN(CC(=O)Nc1ccccc1C(F)(F)F)C(=O)c1oc2c(Cl)cccc2c1C,-5.6%,7.8%,u,x,u
CCOC(=O)c1ccc(NC(=O)c2nc(S(=O)(=O)Cc3ccccc3)ncc2Cl)cc1,8.91µM*,0.1%,35.6%,-2.4%,1.4%
Cc1cc(=O)oc2c3c(cc(OCC(=O)NCC(=O)O)c12)OC(C)(C)CC3,9.4%,-2.7%,-6.6%,4.3%,11.0%
Oc1ccc(-c2n[nH]c(C(F)(F)F)c2-c2ccccc2)c(O)c1,1.9%,15.8%,-16.7%,4.8%,31.9%
C=CCNC(=O)/C(C#N)=C/c1c(C)nn(-c2ccccc2)c1Cl,-0.9%,-16.0%,u,x,-5.7%
CSc1ccc(/C=C/C(=O)N2CCN(c3ccccn3)CC2)cc1,2.9%,-5.6%,29.8%,-2.8%,4.1%
CC(C)(C)C1CCc2sc(-c3nnc(CCl)o3)cc2C1 (centres undefined),u,67.6%,13.1µM*,x,u
CC(=O)OCC1=C(C(=O)O)N2C(=O)C(NC(=O)Cc3ccccc3)C2SC1 (centres undefined),x,x,-11.3%,x,u
O=C(NCC1CCCO1)c1cc2ccccc2[nH]1 (centres undefined),-25.6%,7.7%,14.6%,1.3%,u
O=C(NCc1ccccn1)C(=O)N/N=C/c1ccc2c(c1)OCO2,5.0%,90.0%,19.8%,3.2%,4.65µM*
COC(=O)c1c(NC(=O)c2ccc(S(=O)(=O)N3CCOCC3)cc2)sc2c1CCN(C)C2,-1.1%,11.0%,13.1µM*,-9.5%,u
O=C(Nc1nnc(-c2ccc(F)cc2)o1)c1ccc(S(=O)(=O)N2CCOCC2)cc1,3.7%,47.1%,u,2.3%,3.29µM*
CN(C1CCCCC1)S(=O)(=O)c1ccc2[nH]c(=O)oc2c1,10.3%,35.3%,0.0%,1.6%,u
Cc1ccc(-n2c(-c3ccco3)nc3c(cnn3-c3ccccc3Cl)c2=O)cc1,-1.6%,x,x,x,x
O=C(c1cc(-c2cccnc2)nc2ccccc12)N1CCCc2ccccc21,-0.7%,-11.1%,u,-19.7%,10.4µM*
O=c1ccc2cc3c4c(c2o1)CCCN4CCC3,50.1µM*,-13.4%,u,1.8%,3.5%
O=C(CN1CCN(S(=O)(=O)c2ccc(F)cc2)CC1)NCC1(N2CCOCC2)CCCCC1,4.5%,17.0%,u,x,-14.5%
N#C/C(N=Nc1ccccc1O)=N\Nc1ccccc1O,-28.2%,-15.1%,u,x,u
SMILES,Sm TGR inh,AMA1-RON2 inh,Pf growth 48h,NS1 inh,Pf growth 96h
CCOC(=O)CSc1ccc2nnc(-c3ccncc3)n2n1,-2.0%,-15.3%,0.3%,-54.3%,1.7%
C[C@@H]1CN([C@@H](C)CO)C(=O)CCCn2nncc2CO[C@@H]1CN(C)S(=O)(=O)c1ccccc1C#N,x,-13.1%,x,x,x
Clc1ccc(-c2nnc(N3CCCC3)nn2)cc1,0.0%,-17.1%,0.37µM*,-34.1%,0.586µM*
O=[N+]([O-])c1ccc(Nc2ccccc2)c2nonc12,u,u,9.8%,-46.7%,-22.4%
Cc1nn(-c2ccc(F)cc2)c2nc(N)c(C#N)c(-c3ccc(O)c(O)c3)c12,-12.6%,-23.6%,10.4µM*,3.6%,10.4µM*
Cc1ccc(S(=O)(=O)N2CCN(C(=O)COC(=O)Cc3ccc(F)cc3)CC2)c(C)c1,-18.8%,0.0%,10.4%,x,5.1%
CC1(C)N=C(N)N=C(N)N1c1cccc(OCc2cccc(N)c2)c1,x,x,x,1.7%,x
CCCCCCCCNC(=O)/C(C#N)=C/c1ccccc1[N+](=O)[O-],-7.2%,u,13.1µM*,-28.4%,u
C=C(C)Cn1c(=O)c2c(nc3n2CCN3c2cccc(Cl)c2C)n(C)c1=O,8.1%,-10.0%,9.28µM*,-7.1%,u
CCCCCSc1nc(N2CCOCC2)c2c(c1C#N)CC(C)(C)OC2,14.1%,-6.1%,9.28µM*,7.2%,u
COc1ccc(N2CCN(C(=O)CSc3c4c(nc5ccc(Cl)cc35)CCCC4)CC2)cc1,1.0%,x,x,x,x
COc1ccc(S(=O)(=O)Nc2cc3c4c(c2)CC(=O)N4CCC3)cc1C,-5.9%,0.6%,u,x,u
CCOc1ccc(OCC)c(NC(=O)CN2CCN(CC(=O)NC(C)C)CC2)c1,-1.6%,-12.3%,-53.0%,1.7%,13.1µM*
O=C(NNC(=O)C12CC3CC(CC(C3)C1)C2)c1ccccc1[N+](=O)[O-],2.2%,5.0%,8.7%,0.5%,-28.1%
CC(C)N1CCc2c(sc(NC(=O)c3ccc(S(=O)(=O)N4CCOCC4)cc3)c2C(N)=O)C1,-10.7%,2.3%,u,-40.5%,4.15µM*
C=CCn1c(SCc2ccc(C(=O)NCCO)cc2)nc2sc(C)c(C)c2c1=O,-2.6%,-14.8%,u,x,33.8%
CCNC(=O)c1ccc(C23CC4CC(CC(C4)C2)C3)o1,x,27.0%,u,2.5%,12.9%
COc1ccc(NC(=O)CSc2nnc(-c3ccco3)c(-c3ccco3)n2)cc1OC,5.62µM*,-5.4%,1.4%,4.4%,25.8%
O=C(/C=C/c1ccco1)NC(=S)NNC(=O)c1ccco1,39.8µM*,15.4%,-8.1%,-10.6%,-21.9%
COc1cccc(NC(=O)Cn2c(=O)n(-c3ccccc3)c(=O)c3sccc32)c1,-0.1%,2.9%,-27.6%,x,16.8%
COc1ccc(NC(=O)CCc2nnc3ccc(N4CCN(c5cccc(OC)c5)CC4)nn23)cc1,-5.9%,-10.4%,11.7µM*,u,0.329µM*
COc1cccc(OC)c1C1=NCC(=O)Nc2c1oc1ccc(Br)cc21,-11.4%,2.8%,u,-64.4%,1.85µM*
Cn1cccc1/C=C1\SC(=Nc2cccc(O)c2)NC1=O,u,-22.9%,2.2%,0.5%,u
Cc1ccc(S(=O)(=O)/N=c2\sccn2C)cc1,-2.1%,8.6%,10.9%,10.7%,135.0%
O=C(Nc1ccc(F)cc1F)c1cc2nc(-c3ccco3)cc(C(F)(F)Cl)n2n1,50.1µM*,x,x,x,x
CCOC(=O)N1CCN(CC(=O)Nc2ccc(Oc3ccccc3)cc2)CC1,-17.1%,-1.1%,7.38µM*,-46.7%,x
Cc1ccc(NC(=O)c2cc(=O)c3ccccc3o2)cc1S(=O)(=O)N1CCCCC1,6.7%,-13.0%,6.57µM*,x,u
